# Results: the supplement of paper PMC6555819
# Tests used:
# Assay in all cases: PBM binding z-score (relative to random genomic background probes); higher = stronger binding; sequences stand for … in GC…GCGATTGACAGCGTAGAATGAAGG
# [1] = tested on: PPARg:RXRa DBDmut IVT, anti-RXR (DBD mutation: RXRa K156A/R161A, NR concentration 270 nM, RXRa partner concentration 90 nM)
# In short: (§1)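 Binding buffer was PBS pH 7.4 with 2% milk, 0.02% Triton X-100, 1 mM DTT, 0.2 mg/mL BSA and 0.4 mg/ml salmon testes DNA. In it, ligand-free nuclear receptor dimers were incubated 1 h on custom Agilent 4×180K protein-binding microarrays carrying double-stranded probes. Antibodies against each partner (one per run) detected binding, and z-scores were calculated against random background probes after regression normalization of scanned fluorescence.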
# [2] = tested on: PPARg:RXRa IVT, anti-PPARg (NR concentration 270 nM, RXRa partner concentration 90 nM)
# In short: as §1
# [3] = tested on: PPARg DBDmut:RXRa IVT, anti-PPARg (DBD mutation: PPARg1 K132A/R137A, NR concentration 270 nM, RXRa partner concentration 90 nM)
# In short: as §1
# [4] = tested on: PPARg DBDmut IVT, anti-PPARg (DBD mutation: PPARg1 K132A/R137A, NR concentration 270 nM)
# In short: as §1
# [5] = tested on: PPARg homodimer (NR concentration 180 nM)
# In short: as §1
# [6] = tested on: PXR:RXRa (NR concentration 270 nM, RXRa partner concentration 90 nM)
# In short: as §1
# [7] = tested on: PXR homodimer (NR concentration 270 nM)
# In short: as §1
# [8] = tested on: RARa:RXR (NR concentration 270 nM, RXRa partner concentration 90 nM)
# In short: as §1
# [9] = tested on: RARa homodimer (NR concentration 270 nM)
# In short: as §1
# [10] = tested on: RARb:RXRa (NR concentration 270 nM, RXRa partner concentration 90 nM)
# In short: as §1
# [11] = tested on: RARb homodimer (NR concentration 270 nM)
# In short: as §1
# [12] = tested on: RARg:RXRa (NR concentration 270 nM, RXRa partner concentration 90 nM)
# In short: as §1
# [13] = tested on: RARg homodimer (NR concentration 270 nM)
# In short: as §1
# [14] = tested on: RXRa DBDmut IVT, anti-RXR (DBD mutation: RXRa K156A/R161A, NR concentration 90 nM)
# In short: as §1
# [15] = tested on: RXRa homodimer (NR concentration 180 nM)
# In short: as §1
# [16] = tested on: THRa:RXRa (NR concentration 90 nM, RXRa partner concentration 90 nM)
# In short: as §1
# [17] = tested on: THRa homodimer (NR concentration 90 nM)
# In short: as §1
# [18] = tested on: VDR:RXRa (NR concentration 270 nM, RXRa partner concentration 90 nM)
# In short: as §1
# [19] = tested on: VDR homodimer (NR concentration 270 nM)
# In short: as §1
Sequence,PBM binding z-score [1],PBM binding z-score [2],PBM binding z-score [3],PBM binding z-score [4],PBM binding z-score [5],PBM binding z-score [6],PBM binding z-score [7],PBM binding z-score [8],PBM binding z-score [9],PBM binding z-score [10],PBM binding z-score [11],PBM binding z-score [12],PBM binding z-score [13],PBM binding z-score [14],PBM binding z-score [15],PBM binding z-score [16],PBM binding z-score [17],PBM binding z-score [18],PBM binding z-score [19]
ATCTCTTGGTAACCAAGTTCAGTGAATGCCGAAC,-0.417,0.552,0.44,0.768,0.28,1.92,2.1,0.475,-0.473,0.956,1.4,0.23,0.417,1.2,0.509,0.819,0.000236,2.38,2.57
CCTCGGAGGACCGAAGGTCAGAGCTGTCCGCTTT,-0.463,-0.175,-1.41,-1.98,0.693,1.16,-0.615,1.55,-0.211,2.2,2.65,2.03,2.2,-0.585,1.54,1.62,-0.389,0.565,0.161
AGAACGAGGTTAAGATCAGGGAAACAGAATACAT,1.95,2.16,1.47,0.398,0.757,1.27,0.776,1.89,0.576,1.91,1.12,2.15,1.62,1.03,2.45,2.36,0.55,1.36,0.771
CCTTACGGGTCACTCCAGGTAATAGCATCGGAGT,2.28,3.72,0.64,0.618,2.25,3.63,0.169,3.88,0.163,3.72,2.75,4.2,4.02,1.48,4.32,4.97,0.347,3.08,1.19
TCGAGTAGGTTACCAATGTGGCATTCAGCTTTCT,3.64,2.82,-0.0688,-0.478,-0.26,0.165,-0.485,0.147,-1.11,0.736,-0.0137,0.035,0.256,0.471,0.375,0.00485,-0.499,-0.0444,-0.622
AGACTGAGGTTACCAAAGATCAGGGAAACGCTTG,0.451,1.01,-0.133,-0.273,0.133,1.42,-0.0396,1.82,-0.111,2.08,0.774,2,1.59,0.709,2.5,2.7,0.552,1.13,0.497
CCTAGTTGGTCAGGAGGTCACGCACCGGATATGA,1.74,4.03,0.246,-0.0131,3.74,4.85,1.04,5.52,2.11,4.06,4.9,5.68,4.98,0.815,5.93,3.94,2.78,4.58,2.71
ACTATTAGTTGACTTAGGGCAACCGGTACGACGC,0.0602,0.506,0.963,0.218,0.403,0.35,0.564,0.898,0.577,1.14,1.12,0.684,0.734,0.426,0.446,1.47,0.512,1.16,0.456
CAAACTAGGTCAACAGGTCAAAGTCCGCTTCCCG,8.61,8.71,4.74,3.76,4.14,4.32,1.23,5.98,3.05,4.81,4.94,6.85,6.36,2.45,5.98,3.78,1.9,4.87,2.78
CCTCGGAGGACAACAGGAGGTCAGAGCTGCCAGA,0.299,0.564,-0.994,-1.03,1.72,2.02,0.105,2.3,0.364,2.84,3.64,3.37,2.98,0.172,1.76,2.89,1.04,2,1.21
CAAATTAGGTCAAAGGTCAAAGTCGAGCCAACCA,8.74,8.96,4.97,4,6.21,7.1,2.26,8.95,3.73,5.94,5.41,9.09,7.57,3.17,10.4,4.76,2.4,6.81,3.43
ATACCAAGGTGATCGTAAGGTCGTTGATACTAAC,0.558,1.51,0.685,0.646,0.753,2.81,1.42,2.19,0.841,1.55,2.01,2.35,0.817,0.559,1.68,3.44,3.08,2.74,2.23
CCTCGGAGTACAGAAGGTCAGAGCTGTCCGCTTT,0.368,-0.113,-0.995,-1.23,1.8,1.83,0.165,2.18,0.283,2.69,3.15,2.77,2.95,0.9,2.37,2.3,0.111,1.64,0.59
TCTCGGAGGACACGAAGGTCATAGCTTTCCAGAG,1.58,1.77,-0.131,-1.04,1.95,3.8,3.5,3.59,0.346,3.62,3.93,4.04,4.13,1.41,3.28,3.55,1.66,4.04,3.09
TCTTGAAGATCAAAGGTTAAGAAAGCCGAAGCCT,1.75,1.72,0.267,0.871,1.22,2.3,0.147,3.49,0.254,2.07,1.32,2.04,0.685,0.731,3.74,1.37,-0.659,1.64,-0.364
CAAACTAGGTGAAAGGTCAAAGTCGAGCCAACCA,8.64,9.19,5.27,2.48,8.98,6.14,1.76,8,3.76,5.05,4.61,7.35,6.17,2.27,8.91,4.19,1.31,5.23,2.49
TCTACTAGGTCAACGATGGTCAGCTAATCTGCTA,7.66,7.96,1.25,1.79,1.93,1.93,0.246,2.54,1.28,4.23,3.59,4.28,5.16,1.89,3.07,3.2,1.37,2.27,0.629
TTACCAAGGTGAGCTGAGGTCGTTTATCCAACTC,0.956,1.9,-0.2,-0.389,-0.278,4.87,0.621,1.58,-1.08,1.53,1.47,1.08,0.862,0.292,1.27,4.58,2.09,4.32,2.23
ACTATTAGTTGACATAGGGCAACCGATACGACGC,0.444,0.742,1.27,1.22,0.811,0.547,0.504,0.635,0.879,1.19,1.24,0.928,1.29,0.826,0.903,1.25,0.125,0.569,0.399
GCTATTAGTTGAAAGGGCAACCGCATGATTCTCG,0.567,1.26,-0.261,-0.166,1.06,0.577,0.17,1.39,0.567,1.71,1.73,1.4,1.04,0.935,1.29,0.332,-0.105,0.504,0.195
CCTACGGGGCCATTCAGAGGTCATTGATCATATG,0.224,1.43,-1.02,-0.577,4.06,5.55,4.64,5.76,0.566,3.55,4.27,6.22,3.77,2.13,4.07,3.72,1.77,5.2,4.91
ACTATTAGTTGACTTAGGTCAACCGATACGACGC,0.95,1.72,1.38,1.44,2.81,2.2,1.29,2.59,1.55,2.73,3.31,2.8,2.9,1.07,2.17,3.47,2.98,2.42,1.41
AGGATGAGGTTATACGTAGATCAGGGAAGAAAGT,0.241,0.698,1.41,0.577,1.34,1.6,1.47,1.71,1.01,1.77,1.66,1.85,1.16,1.66,2.27,2.39,1.27,1.66,1.08
CCTATTAGTTGACCATAAGGGCAACCGGAGCTCG,0.164,0.489,-0.0255,0.00899,1.98,0.686,0.931,0.893,2.04,1.72,2.03,1.22,1.19,0.709,0.658,1.87,1.53,0.682,1.15
CGAACTAGGTCAGAACAGCACAGTGAAGGATGAT,7.06,7,0.891,0.278,0.531,0.247,-0.0288,0.419,0.0797,2.92,1.96,2.44,3.04,0.779,1.28,1.16,0.326,0.261,0.463
TTACCAAGGTGCGCTGAGGTCGTTGATCCAACTC,-0.264,0.111,-0.817,-0.343,-0.175,2.58,1.74,1.4,-0.803,0.681,1.13,0.294,-0.0595,1.12,0.936,3.59,1.87,4.07,3.64
CCGACTGGGGCGAGGTTACCATAACGCACAGCCA,0.314,0.726,-1.05,-1.46,0.254,0.372,-0.517,1.1,-0.00275,0.965,0.887,0.854,0.545,-0.326,1.39,1.55,0.408,0.364,0.294
TAGCCTAGGTCAGATCGGGCCAGTACACGCTATA,0.552,1.62,-0.751,-0.825,0.487,1.33,-0.37,0.937,-0.817,3.22,2.33,2.85,3.65,-0.269,1.55,4.29,0.126,0.906,0.0191
GCTTACGGGTCAAAGGTTATAGCGTGAATAGAAT,4.36,6.22,1.03,1.18,2.67,5.96,0.264,7.96,0.595,4.33,3.29,6.87,4.52,2.22,9.28,3.83,0.134,5.55,1.44
CGAACGAGGGCATGAGTTGGTAGCAAATGCCGAT,2.72,1.66,0.738,-0.612,-0.306,0.171,-0.43,0.384,-0.55,1.81,0.553,0.807,1.29,1.87,0.675,1.03,-0.283,0.602,0.904
